# Source: PubChem BioAssay
# Test system: Lefty1
# Test: Lefty1 protein binding to printed compounds – biochemical, small-molecule microarray, 635/667 nm fluorescence, primary screen (AID 1139)
# Conditions: fluorescence 635/667, higher = more signal
row,Compound,composite z-score
1,COC(=O)[C@@]1(Cc2ccc(F)cc2)[C@H]2c3cc(C(=O)N(C)C)n(CCc4ccccn4)c3C[C@H]2CN1C(=O)c1ccccc1,0.221
2,Cc1ccc(S[C@]2(C(=O)NC3CC3)CC(=O)N(Cc3ccccc3)[C@@H]2c2ccc(CO)cc2)cc1,-0.663
3,O=C1C2C=CC(C(O)c3ccc(F)cc3)N(Nc3ccccc3)C2C(=O)N1c1ccccc1 (centres undefined),-0.233
4,Cc1cc(C)c(C(O)C2C=CC3C(=O)N(C)C(=O)C3N2Nc2ccccc2)c(C)c1 (centres undefined),-0.765
5,[N-]=[N+]=NCc1ccccc1C[C@]1(C(=O)NCCN2CCOCC2)N=C(c2ccc(OCCCO)cc2)O[C@H]1c1ccccc1N=[N+]=[N-],-0.209
6,O=C(OCCF)C1=CCC(c2cccc(Cl)c2)O1 (centres undefined),-0.217
7,[N-]=[N+]=NCc1ccccc1C[C@]1(C(=O)NCC(O)CO)N=C(c2ccc(OCCCO)cc2)O[C@H]1c1ccccc1N=[N+]=[N-] (some centres undefined),-0.923
8,COCC1=C2[C@@H](CCc3ccccc3)OB(O)C[C@@H]2[C@@H]2C(=O)N(Cc3ccccc3)C(=O)[C@@H]2C1,0.261
9,[N-]=[N+]=Nc1ccccc1[C@H]1OC(c2ccc(OCCCO)cc2)=N[C@@]1(CCS(=O)(=O)c1ccccc1)C(=O)O,-0.782
